# In PubChem BioAssay (NCATS):
# “And” between values parts separate entries of the source, which are not always exact repeats. Equal values may be shown once. Records with an inconclusive call do not appear. The source made the active and inactive calls. Calls follow the shape of the dose curve; as a rule, active = well fitted activation curve with a large enough effect; inconclusive = small, poorly fitted or top-dose-only effect; inactive = no such curve, though single readings can be large or run the other way.
# Biological target: Cellular tumor antigen p53 (Homo sapiens) (UniProt P04637)
# Experiment: Primary qHTS for small molecule compounds that upregulate eGFP-tagged delta133p53alpha (in N-terminal) cells. (AID 2060322); also: nearly all actives have a fitted effect of over 75% in size;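 as to activation: cells pre-induced with doxycycline then dosed without doxycycline; series mostly up to about 56 µM; 0% = DMSO vehicle and 100% = reference activator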
# Conditions: NCI-H358 eGFP-delta133p53alpha fluorescence, 24 h; activation: stronger effect = higher value
# Text: Assay Development and Screening Technology
# National Center for Advancing Translational Sciences (NCATS),
# National Institute of Health (NIH), Rockville, Maryland
# Cellular senescence (CS) is one of the hallmarks of aging and age-related diseases. Senescent cells are characterized by an irreversible growth arrest, an increase in senescence-associated beta-galactosidase (SA-beta-gal) activity and p16INK4a expression, an activation of the DNA damage response pathways, and the emergence of a senescence-associated secretory phenotype (SASP).
# Delta133p53alpha, a human/primate-specific p53 protein isoform, delays or inhibits the induction of CS and SASP in various types of human cells, including progeria-derived fibroblasts, primary normal astrocytes, and CD8+ T lymphocytes. Induction of delta133p53alpha with small molecule compounds may provide therapeutic opportunities for inhibition of senescence/SASP-associated pathologies in progeria syndromes, astrocyte-mediated neuroprotection in neurodegenerative diseases, and possibly prevention and treatment of a wider range of senescence- and aging-associated diseases.
# Here we report the development and validation of a cell-based quantitative high throughput screening (qHTS) assay in 1,536-well format. This qHTS assay uses the NCI-H358 cell line with doxycycline-inducible expression of enhanced green fluorescent protein (eGFP)-tagged delta133p53alpha, which allows efficient and highly quantitative measurement of the protein levels.
# PROTOCOL TABLE (as described by Inglese J, Shamu CE and Guy RK. 2007)
# SEQUENCE No. (e.g., 1, 2, 3, etc.); […] (e.g., Cells, Incubation, Reagent, etc.); VALUE; DESCRIPTION.
# 1; Cells; 4uL; 800 doxycycline treated cells / well in doxycycline-free media, 1536-well black, clear-bottom low base Aurora microplates.
# 2; Compounds; 23 nL; Kalypsis pin tool (Wako) equipped with 1536-well pin heads, 5-azacytidine positive control.
# 3; Incubation; 24 hr; 37C, 5% CO2; 95% relative humidity.
# 4; Aspiration; 1x; BioTek EL406 washer dispenser (Agilent).
# 5; Fixing; 3.5% paraformaldehyde, BioTek EL406 washer dispenser (Agilent).
# 6; Washing; 1x PBS; BioTek EL406 washer dispenser (Agilent).
# 7; Nuclei staining; 1:1000 dilution of Hoechst 33342 (Thermofisher), BioTek EL406 washer dispenser (Agilent).
# 8; Incubation; 20 min; in the dark at room temperature.
# 9; Washing; 2x, 1x PBS (ThermoFisher), BioTek EL406 washer dispenser (Agilent).
# 10; Reagent; 10 uL; 1x PBS per well, sealed with clear adhesive tape.
# NOTES (numbers refer to sequence numbers above).
# 1. NCI-H358 cells expressing eGFP-tagged delta133p53alpha were grown in T75 culture flasks and treated with doxycycline for 24h, at 10 ng/ml for eGFP-D133p53a cells (N-terminal cell) and 100 ng/ml for D133p53a-eGFP cells (C-terminal cells). Cells were trypsinized, counted using a Counted 3 Automated Cell Counter (Thermo Fisher), and diluted to a concentration of 200,000 cells/ml. A Multidrop Combi Reagent Dispenser (ThermoFisher) was used to dispense 800 cells/well in […] of doxycycline-free media, into 1536-well black/clear bottom low base plates (AuroraMicroplates).
# 2. After plating cells, 23 nl of compound library, DMSO vehicle control or positive control (5-azacytidine) were transferred by Pin Tool (Wako). The plate map layout was the same for each plate: (column 1) non-doxycycline treated cells + DMSO vehicle control; (column 2) doxycycline treated cells + DMSO vehicle control baseline; (column 3) doxycycline treated cells + positive control 57.5 uM final concentration 5-azacytidine; (column 4) doxycycline treated cells + serial dilution of 5-azacytidine, 16-point 1:2 titration spanning 1.8 nM to […] final concentration; (columns 5-48) doxycycline treated cells + titration of library compounds.
# 3. Cells were incubated at 37 °C, 5 % CO2, 95% RH with breathable metal lid for 24h.
# 4-10. […] After two washes, 10 ul of 1X PBS (Thermo Fisher) was dispensed to each well. Clear adhesive plate seals (VWR) were applied and plates stored at 4 °C.
# 11. […]
# Potency is read from the fitted curve at half-maximal effect.
# Cellular tumor antigen p53 (Homo sapiens), sequence (P04637 whole entry, looked up): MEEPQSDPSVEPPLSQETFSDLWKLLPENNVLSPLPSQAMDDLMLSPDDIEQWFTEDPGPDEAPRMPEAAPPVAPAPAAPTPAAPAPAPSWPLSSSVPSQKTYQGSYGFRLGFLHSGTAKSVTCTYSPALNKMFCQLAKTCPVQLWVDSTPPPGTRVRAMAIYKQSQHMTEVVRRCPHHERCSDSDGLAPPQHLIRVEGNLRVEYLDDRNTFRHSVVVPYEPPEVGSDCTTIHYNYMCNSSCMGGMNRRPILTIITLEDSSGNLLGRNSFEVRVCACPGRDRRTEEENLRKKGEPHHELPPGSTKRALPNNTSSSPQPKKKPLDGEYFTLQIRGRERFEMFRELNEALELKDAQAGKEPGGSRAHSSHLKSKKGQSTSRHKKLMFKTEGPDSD
Compound,activation,Potency
CC(/C=C/C1(O)C(C)(C)CC(O)CC1(C)O)OC1OC(CO)C(O)C(O)C1O (stereo not given),-5.34% (inactive),–
CC1(C)C[C@@H]2[C@H](C1)[C@@]1(C)C[C@]13C(O)OC[C@]3(O)[C@H]2O (stereo not given in full),6.25% (inactive),–
COc1cc2c3cc1Oc1cc(ccc1O)C[C@@H]1c4c(cc(OC)c(O)c4Oc4ccc(cc4)C[C@@H]3N(C)CC2)CC[N+]1(C)C,19.8% (inactive),–
CC(=O)c1ccc2c(c1)C(O)C(C(C)(C)O)O2 (stereo not given),-6.11% (inactive),–
C[C@@H]1O[C@@H](O[C@H]2[C@H](OC(=O)[C@]34CCC(C)(C)C[C@H]3C3=CCC5[C@@]6(C)C[C@H](O)[C@H](O[C@@H]7O[C@H](C(=O)O)[C@@H](O)[C@H](O)[C@H]7O)[C@@](C)(CO)C6[C@H](O)C[C@@]5(C)[C@]3(C)C[C@H]4O)O[C@@H](CO)[C@@H]2O)[C@H](O)[C@H](O)[C@H]1O[C@@H]1OC[C@@H](O)[C@H](O[C@H]2OC[C@](O)(CO)[C@H]2O)[C@H]1O (stereo not given in full),21.4% (inactive),–
COc1ccc(/C=C/C(=O)O[C@@H]2[C@@H](O[C@@H]3O[C@H](CO)[C@@H](O)[C@H](O)[C@H]3O)[C@@H](O)[C@H](O[C@H]3C4C=CO[C@@H](O[C@@H]5O[C@H](CO)[C@@H](O)[C@H](O)[C@H]5O)C4[C@@]4(CO)O[C@@H]34)O[C@H]2C)cc1 (stereo not given in full),-9.92% (inactive),–
CCN1CCN(Cc2ccc(Nc3ncc(F)c(-c4cc(F)c5nc(C)n(C(C)C)c5c4)n3)nc2)CC1,–,12 µM (active)
COc1cc(/C=C/C(=O)O[C@H]2[C@H](OC(=O)/C=C/c3cc(OC)c(O)c(OC)c3)O[C@H](CO[C@@H]3O[C@H](CO)[C@@H](O)[C@H](O)[C@H]3O)[C@@H](O)[C@@H]2O)ccc1O,-3.57% (inactive),–
COc1cc(CO)cc(OC)c1O[C@@H]1O[C@H](CO)[C@@H](O)[C@H](O)[C@H]1O,-2.68% (inactive),–
CN(C)CCOC(=O)COc1ccc(Cl)cc1,-18.4% (inactive) and -20.3% (inactive),–
C[N+](C)(C)CCOC(N)=O,-23.4% (inactive) and -15.4% (inactive),–
C=CCC1=C[C@]2(OC)[C@H](C)[C@@H](c3ccc4c(c3)OCO4)O[C@]2(OC)CC1=O,1.53% (inactive),–
COc1ccc([C@@H]2CNC(=O)C2)cc1OC1CCCC1,7.46% (inactive),–
CC(NC(=O)CCc1nc2ccccc2c(=O)[nH]1)c1ccccc1 (stereo not given),-1.43% (inactive),–
CN(C)CCOC(c1ccccc1)c1ccc(Br)cc1 (stereo not given),-6.21% (inactive),–
Cc1occc(=O)c1O[C@@H]1O[C@H](CO[C@@H]2OC[C@](O)(CO)[C@H]2O)[C@@H](O)[C@H](O)[C@H]1O,0% (inactive),–
COc1cc2c(cc1Cc1cccc(Cl)c1F)c(=O)c(C(=O)O)cn2[C@H](CO)C(C)C,-15% (inactive),–
CSc1cccc(Nc2ncc3cc(-c4c(Cl)cccc4Cl)c(=O)n(C)c3n2)c1,-0.477% (inactive),–
O=C(O)[C@H](O)c1ccccc1,-6.21% (inactive),–
O=C(CN1C(=O)C2(CCCC2)NCC1c1cc(F)cc(F)c1)Nc1ccc2c(c1)CC1(C2)C(=O)Nc2ncccc21 (stereo not given),0.477% (inactive),–

Compound,activation,Potency
Nc1c(S(=O)(=O)O)cc(Nc2ccc(Nc3nc(Cl)nc(Nc4ccc(S(=O)(=O)O)cc4)n3)c(S(=O)(=O)O)c2)c2c1C(=O)c1ccccc1C2=O,-2.44% (inactive),–
OC[C@H]1O[C@@H](n2cnc3c2NC=NC[C@@H]3O)C[C@H]1O,-21% (inactive),–
CCCn1c(=O)c2[nH]c(C34CC5CC3C[C@@H](C5)C4)nc2n(CCC)c1=O,31.9% (inactive),–
CNCc1cc(-c2ccccc2F)n(S(=O)(=O)c2cccnc2)c1,12.5% (inactive),–
CCNC(=O)Nc1ccc(Oc2ncnc(N)c2C=NOC)cc1Cl,-10.2% (inactive),–
C=C[C@H]1C(O[C@@H]2O[C@H](CO)[C@@H](O)[C@H](O)[C@H]2O)OC=C2C(=O)N3CCc4c([nH]c5ccccc45)C3CC21 (stereo not given in full),–,5.22 µM (active)
CC#CCOC(=O)c1c(C)nc2sc3c(c2c1N)CCC(O)C3 (stereo not given),-13.8% (inactive),–
COc1cc(/C=C/C(=O)O[C@H]2C[C@@H]3C(C(=O)O)=CO[C@@H](O[C@@H]4O[C@H](CO)[C@@H](O)[C@H](O)[C@H]4O)[C@@H]3[C@H]2C)ccc1O,-2.29% (inactive),–
CC(C)=CCC[C@](C)(O[C@@H]1O[C@H](CO[C@@H]2OC[C@H](O)[C@H](O)[C@H]2O)[C@@H](O)[C@H](O)[C@H]1O)[C@H]1CC[C@]2(C)[C@@H]1[C@H](O)C[C@@H]1[C@@]3(C)CC[C@H](O[C@@H]4O[C@H](CO)[C@@H](O)[C@H](O)[C@H]4O[C@@H]4O[C@H](CO)[C@@H](O)[C@H](O)[C@H]4O)C(C)(C)[C@@H]3CC[C@]12C,9.67% (inactive),–
FC(F)(F)c1ccccc1-n1ccnc1,8.47% (inactive) and -16.2% (inactive),–
CC1=C(/C=C/C(C)=C/C=C/C(C)=C/C(=O)O)C(C)(C)CCC1,11.9% (inactive) and -12.6% (inactive),–
Cc1occc1C(=O)n1ccnc1,1.43% (inactive),–
CC1=C(C(=O)O)/C(=C\CO[C@@H]2O[C@H](CO)[C@@H](O)[C@H](O)[C@H]2O)C(OC(=O)/C=C/c2ccc(O)cc2)C1 (stereo not given in full),-3.82% (inactive),–
Cc1ccc(S(=O)(=O)n2ccc(-c3c(-c4ccc(Cl)cc4)noc3C)n2)cc1,-18.8% (inactive),–
CC(=O)O[C@H]1[C@H](C)[C@@H](O)[C@H]2[C@@H]1C=C(C(=O)O)[C@H]1C[C@@H]3[C@H]([C@H]21)[C@H]1C(=O)O[C@@H]2CC[C@@]3(C)O[C@]1(O)[C@@H]2C,-11.5% (inactive),–
NS(=O)(=O)c1cc2c(cc1C(F)(F)F)NCNS2(=O)=O,6.21% (inactive),–
Cc1cccc(C)c1NC(=O)C(C)N (stereo not given),10.9% (inactive) and -14% (inactive),–
Nc1nc(Cl)nc2c1ncn2[C@H]1C[C@H](O)[C@@H](CO)O1,24.5% (inactive),–
CC(C)(C)NCC(O)COc1ccc(NC(=O)NC2CCCCC2)cc1 (stereo not given),5.08% (inactive),–
O=C(NCCCNc1nc(Nc2cccc(NC(=O)N3CCCC3)c2)ncc1I)c1cccs1,9.72% (inactive),–
